Bioassay records as filed in PubChem.
HIV RNase H inh-1: blocks HIV-1 RNase H cleavage of RNA/DNA duplex; P04585; RT-RNase H RNA/DNA duplex cleavage, fluorescence; inhibition, % at 10 µM; 65,000 compounds, 1.9% hits; AID 565; in the data active = inhibition above about 50%
RmlC RmlD mix: RmlC/RmlD inhibition, mixture screen; RmlC/RmlD coupled enzyme inhibition, 384-well mixture HTS; inhibition, % at 5.5 µM; 110,000 compounds, 0.39% hits; in the data active = inhibition above about 30%, passing the limit was not always enough; inconclusive = no clear call, values can overlap the other calls
HIV RNase H inh-2: confirmation of HIV-1 reverse transcriptase RNase H inhibitors; Recombinant RT RNase H, fluorescent RNA/DNA duplex cleavage; inhibition, % at 10 µM; 1,000 compounds, 39% hits; shares compounds with HIV RNase H inh-1; in the data active = inhibition above about 48%; inconclusive = no clear call, values can overlap the other calls
* hit, by the source's call; ? = inconclusive; . = no result shown. Only a selection was taken, and hits are over-represented in it overall.

SMILES	HIV RNase H inh-1	RmlC RmlD mix	HIV RNase H inh-2
CC1CC(C)(C)NC(=S)S1 (stereo unspecified)	78*	-7	52*
CCOC(=O)c1ccc(NC(=O)C2(c3ccccc3)CCOCC2)cc1	.	15	.
CCOc1ccc(-n2c(=O)c3c4c(sc3n(CC(=O)NCc3ccco3)c2=O)CCC4)cc1	57*	-10	87*
COC(=O)CC(=O)CSc1nc2c(cc1C#N)CCC2	5	77*	.
CCOC(=O)c1c(C)n(C)c2cc(Br)c(C)cc12	.	-9	.
COc1ccc(-c2c(C#N)c(SCC(N)=O)nc3c2CCCC3)cc1	.	-11	.
CCC(C)NC(=S)NNC(=O)c1ccc(C(C)(C)C)cc1 (stereo unspecified)	.	7	.
N#CC1=C2SCN(c3ccccc3)CN2C(=O)CC1c1ccccc1Cl (stereo unspecified)	67*	6	26
COc1cc(NC(=O)Cn2nc(Cc3cccnc3)c3ccccc3c2=O)cc(OC)c1OC	.	5	.
Cc1cccc(-c2noc(CN(C(=O)C(c3ccccc3)c3ccccc3)C(C)C)n2)c1	.	8	.
CCOC(=O)c1c(C)[nH]c(C)c1C(=O)CSc1ncccn1	.	-8	.
On1c(-c2ccccc2)nc2ccc(Cl)cc21	.	-2	.
CC(C(=O)Nc1ccccc1-c1ccccc1)N1CCN(C(=O)c2ccco2)CC1 (stereo unspecified)	-10	.	.
CC1CCCC(C)N1C(=O)CSc1nnc(C2CCCCC2)o1 (stereo unspecified)	-5	-15	.
Cc1cccc(N(C(=O)c2ccc(CN3CCOCC3)o2)C(C(=O)NC(C)(C)C)c2ccc(F)cc2)c1 (stereo unspecified)	.	5	.
COc1cccc2sc(N3CCN(c4nc5ccccc5s4)CC3)nc12	71*	-2	?
COc1cc2[nH]c(=O)n(CCC(=O)N3CCN(c4cccc(C)c4C)CC3)c(=O)c2cc1OC	61*	9	46
COc1ccc(OC)c(/C=N/c2oc(-c3ccco3)c(-c3ccco3)c2C#N)c1	58*	11	66*
Cc1ccc(OC2=NS(=O)(=O)c3ccccc32)cc1	.	-14	.
Cc1sc(-n2c(C)ccc2C)c(C#N)c1C	65*	7	?
Fc1ccc(/C=N/n2c(-c3cccs3)n[nH]c2=S)cc1	.	-13	.
CC(C)NC(=O)c1ccccc1NC(=O)CN(c1ccc2c(c1)OCO2)S(C)(=O)=O	-5	5	.
Cc1ccccc1NC(=O)c1c(O)c2cccc3c2n(c1=O)CC3	52*	.	97*
COc1ccc2oc(=O)c(-c3nc4ccccc4o3)cc2c1	.	15	.
COC(=O)[C@H]1[C@@H](C)N(Cc2ccccc2)C(=O)N[C@H]1c1ccccc1	.	8	.
SMILES	HIV RNase H inh-1	RmlC RmlD mix	HIV RNase H inh-2
O=C(CSc1nc2ccccc2s1)Nn1cnnc1	-4	13	.
CCCc1[nH]nc2c1C(c1ccc(OCCN3CCOCC3)c(OC)c1)C(C#N)=C(N)O2 (stereo unspecified)	2	-13	.
CCOC(=O)c1cccc(NS(=O)(=O)c2ccc(NC(C)=O)cc2)c1	.	4	.
CCOC(=O)C1CCCN(C(=O)Cn2sc3nc(C)cc(C)c3c2=O)C1 (stereo unspecified)	85*	5	51*
COc1cc(O)oc1C=Nc1ccc(Oc2ccccc2)cc1	.	-8	.
COc1ccc(-c2ocnc2C(=O)Nc2ccccc2N2CCCCC2)cc1	76*	-23	45
O=C(CCCn1c(SCC(=O)NC2CCCCC2)nc2ccccc2c1=O)NCC1CCCO1 (stereo unspecified)	-3	11	.
CN(C(=O)CSc1nc2ccccc2n1CCc1ccccc1)C1CCS(=O)(=O)C1 (stereo unspecified)	86*	10	-1
COC(=O)CSc1ncnc2c1sc1nc(-c3ccco3)c3c(c12)CC(C)(C)OC3	60*	.	43
c1ccc(OCc2nn3c(C4CCCCC4)nnc3s2)cc1	64*	-2	29
CCOC(=O)N1CCN(C(=O)CN(c2ccc(Cl)c(C(F)(F)F)c2)S(C)(=O)=O)CC1	7	2	.
O=c1c2[nH]c3ccc(F)cc3c2ncn1CCN1CCOCC1	70*	5	-1
COc1ccc(-n2nc3cc(C)c(NC(=O)c4cccnc4)cc3n2)cc1	-9	.	.
CN(C)c1cccc(C(=O)Nc2cccc(F)c2)c1	80*	-74	85*
COc1cc(/C=C2/N=C(c3ccccc3)OC2=O)c(F)cc1OCc1ccccc1	.	8	.
CCOC(=O)c1c(C)oc2c1c1c(c3ccccc32)OCN(Cc2ccccn2)C1	.	-11	.
CCOc1ccccc1NC(=O)c1nc[nH]c1C(=O)Nc1ccccc1OCC	84*	26	?
COc1ccc(CCNC(=O)c2cc3c(=O)n4cccc(C)c4nc3n(Cc3ccncc3)c2=N)cc1	-2	.	.
CCCCCC#CCC#CCC#CCC#CCCCC(=O)O	97*	?	66*
CCOC(=O)C1C(=O)OC(C)(C)C1C(C)C(=O)c1ccccc1 (stereo unspecified)	.	-13	.
O=C1c2cccc3c2[C@H](CCC3)CN1[C@@H]1CN2CCC1CC2	.	-13	.
O=c1/c(=C/c2ccccn2)sc2nc3ccccc3n12	60*	.	79*
O=S1(=O)c2ccccc2C(CCO)N1Cc1ccccc1 (stereo unspecified)	.	-1	.
Cc1cc(NC(=O)Cc2cccs2)no1	74*	.	37
C#CCOC(=O)CCCNc1ccc([N+](=O)[O-])cc1[N+](=O)[O-]	.	-8	.
SMILES	HIV RNase H inh-1	RmlC RmlD mix	HIV RNase H inh-2
O=C(Nc1ccc(O)c2c(=O)cc(-c3cccc(Cl)c3)oc12)c1ccccc1Cl	.	0	.
COc1cc(C(=S)N2CCCCC2)ccc1O	.	-6	.
CC(C)(C(=O)c1ccccc1)/[N+]([O-])=C/c1ccc(Br)cc1	.	5	.
CCCCn1c(SCC(N)=O)nc2ccc(N3CCOCC3)cc2c1=O	.	7	.
Cc1ccc(-c2cc(C(=O)Nc3cccnc3)c3ccccc3n2)o1	69*	-21	32
Cn1cnnc1SCC(=O)Nc1ccccc1	-5	5	.
COc1ccc2c(c1)S/C(=C\C(=O)c1ccncc1)N2C	67*	-9	19
C/C=C/Cn1c(SC)nc2c1c(=O)[nH]c(=O)n2C	77*	12	?
Cc1ccc(C(=O)N/C(=C\c2cccs2)C(=O)NCCCn2ccnc2)cc1C	.	3	.
NS(=O)(=O)c1ccc(NC(=O)c2ccccc2C(=O)N2CCCCC2)cc1	76*	4	14
COc1cccc(/C=C2/CN(C)CC3=C2OC(N)=C(C#N)C3c2cccc(OC)c2)c1 (stereo unspecified)	-2	7	.
Cc1ccccc1C(=O)Nc1ccc(Cl)cn1	-13	-13	.
CC1(C)Cc2c(c(N3CCOCC3)nc3sc(-c4ccc(C(=O)O)o4)c(N)c23)CO1	8	-1	.
CCOc1ccc(-c2nn3c(-c4ccccc4)nnc3s2)cc1	87*	-9	17
N#Cc1ccsc1NC(=O)CN1CCCCCC1	.	4	.
O=S(=O)(c1ccccc1Cl)N1CCC(O)(c2ccc3c(c2)OCO3)CC1	-14	.	.
CCOc1ccc(CC(=O)NCc2cn3c(C)csc3n2)cc1	-13	6	.
